Measured values reported in the OligoGym collection.

target: RNPEPL1; experiment: pooled miR-30 sensor sort-seq; sequence = guide strand; conditions: shRNA
Also: reference of the scale not given here.

| Sequence | sensor-assay potency score (higher = more potent) |
| --- | --- |
| TACAAGAGACAGGCTGTCCTGT | 0.345 |
| TACTTCTCCACATAGGCTCGGA | -0.423 |
| TAGGTCTCGGTGGTGATACGGC | -0.874 |
| TAGTACACGAAGCAGTAGCCCT | -0.845 |
| TCTGTGTCTGCTTCAGCCTTGC | 0.0808 |
| TGGCAGGAAGACAATGTCGTAC | -1.01 |
| TGAACTTGTACTTCTCCACATA | -0.899 |
| TTGTACTTCTCCACATAGGCTC | -0.15 |
| TTCTCGTAGGTGAACAGGTTCA | -0.738 |
| TTCTGCGGTCCACAGCTGGAAA | -1.5 |
| TAGGTGAACAGGTTCATCAGGT | 0.726 |
| TCAGGATAGTAGTCGTTGCGGA | -0.665 |

target: ROBO3; experiment: as above; conditions: shRNA

| Sequence | sensor-assay potency score (higher = more potent) |
| --- | --- |
| TAGCACAGTACTTTGCTGGCTT | 0.438 |
| TTCAGCTGCCGCACTCTCCCGT | -0.447 |
| TGTAGGTCCAACATTGTCCAGC | -0.683 |
| TTTCCTTTGGTCTCGCACTGGA | -0.00997 |
| TTTATAAACAAGTCTCAGGTGG | -0.186 |
| TTGGCCATTGTCTTGAACTGGA | -0.232 |
| TTGTCTTGAACTGGAGGTCATC | -1.28 |
| TTCATCTGGGTGGAGCACCCGC | -0.884 |
| TTCGTTGTAATATCTGTCGTCC | 0.714 |
| TCTTAGCACAGTACTTTGCTGG | -0.938 |
| TTGTAATATCTGTCGTCCGGGT | -0.931 |
| TTGGGCTTGCACCTTGATCTGG | -0.739 |

target: ROCK2; experiment: as above; conditions: shRNA

| Sequence | sensor-assay potency score (higher = more potent) |
| --- | --- |
| TATTTTTATCTGCTAGTCGTGC | -0.412 |
| TTGAGAAATACTGTTCTGCTTC | 0.537 |
| TTTTGCTGTATCTTCATTGAAG | -0.765 |
| TCTATTGTTAGATTCCAGCTGC | 0.544 |
| TAAAGCATTGGTTTCATCCAGT | 0.0253 |
| TAACTTGGCAGTCTCCAGCAGG | -1.05 |
| TAGATGTCCATGTTTATCCAAG | -1.07 |
| TTTCTAACTGTCTTAATGCTGA | -0.42 |
| TTTATCTGCTAGTCGTGCCTTT | 0.209 |
| TTCTGCTTCGAGCTGATCCTGG | -0.437 |
| TTTTCTGACATTTTTAGTGTGT | 0.278 |

target: ROPN1; experiment: as above; conditions: shRNA

| Sequence | sensor-assay potency score (higher = more potent) |
| --- | --- |
| TACAAGAAAATTGATTTTGGGT | 0.726 |
| TTCTGAAGTACAATCATCTCTG | 0.437 |
| AACTGGAAGGTGCTGAACGGGA | -0.696 |
| TGAAGTACAATCATCTCTGTAT | 0.335 |
